As usually defined, the AC50 is the concentration at which the activity in the assay is half-maximal.

Structures are written as SMILES. Records with an inconclusive call do not appear. More than one record can exist for a structure, and the calls need not agree. Calls of active or inactive are those of the source. Rule for the calls, unless noted: active = hit-call score of the fitted dose curve at least 0.9, where 1 is the maximum; inconclusive = response in the unintended direction; inactive = score below 0.9.

Consider 9 molecules from PubChem BioAssay (EPA / NIEHS).

Assay [1] is described as follows: ATG_PBREM_CIS: Attagene CIS-FACTORIAL HepG2 Assay for human Phenobarbital-responsive Enhancer Module (PBREM) (AID 2282955; active = hit-call score of the fitted dose curve at least 0.9, where 1 is the maximum; inactive = score below 0.9). The settings on record: HepG2 PBREM cis-reporter, Attagene multiplexed transcription; actives raise or lower the signal. The gist of the method: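 Multiplexed cis-reporter readout in human hepatoma HepG2 cells; PBREM-regulated transcript quantified after 24 h exposure by fluorescent RT-PCR fragment analysis. Signal changes up or down fitted relative to DMSO.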

Assay [2] is described as follows: ATG_RORE_CIS: Attagene CIS-FACTORIAL HepG2 Assay for human RAR-related Orphan Receptor Element (RORE) (AID 2282959; active = hit-call score of the fitted dose curve at least 0.9, where 1 is the maximum; inactive = score below 0.9). The settings on record: HepG2 Attagene cis-factorial RORE reporter, mRNA; actives raise or lower the signal. Summed up:
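Transfect HepG2 with MRTUs; treat 24 h; extract RNA; RT with oligo(dT); PCR with reporter-specific primers; 6-FAM primer extension; HpaI digest 2 h at 37 C; capillary electrophoresis. Fit vs DMSO, bidirectional.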

Assay [3] concerns the target Transcription factor Sp1 (Homo sapiens) (UniProt P08047). Nature of the assay: ATG_Sp1_CIS: Attagene CIS-FACTORIAL HepG2 Assay for human Specificity Protein 1 (Sp1) (AID 2282961; active = hit-call score of the fitted dose curve at least 0.9, where 1 is the maximum; inactive = score below 0.9). The settings on record: HepG2 Sp1 cis-reporter transcription, actives raise or lower the signal. The gist of the method:
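Chemicals are dosed onto HepG2 cells transfected with multiple cis-promoter reporter constructs, and after 24 h reporter RNA is reverse-transcribed, PCR-amplified and resolved by capillary electrophoresis for fluorescence quantitation; activity is scored up or down against DMSO.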

Assay [4] deals with Signal transducer and activator of transcription 3 (Homo sapiens) (UniProt P40763). Nature of the assay: ATG_STAT3_CIS: Attagene CIS-FACTORIAL HepG2 Assay for human Signal Transducer and Activator of Transcription 3 (STAT3) (AID 2282963; active = hit-call score of the fitted dose curve at least 0.9, where 1 is the maximum; inactive = score below 0.9). Particulars: HepG2, Attagene cis-factorial STAT3 reporter transcription; actives raise or lower the signal. Summed up: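 Uses human liver HepG2 transiently carrying cis-regulated reporter transcription units. Following 24 h dosing, reporter mRNA induction was detected by RT-PCR and capillary electrophoresis, analysed bidirectionally versus DMSO.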

Assay [5] has as its target Hepatocyte nuclear factor 4-alpha (Homo sapiens) (UniProt P41235). Nature of the assay: ATG_HNF4a_TRANS: Attagene TRANS-FACTORIAL HepG2 Assay for human Hepatocyte Nuclear Factor 4 alpha (HNF4a) (AID 2282982). Particulars: HepG2 HNF4a transactivation reporter, mRNA readout. Summed up:
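Using HepG2 liver cells transfected with GAL4-UAS reporter units, chemical-induced mRNA increases were assessed after 24 hours. Fluorescent RT-PCR fragments were separated by capillary electrophoresis and compared with DMSO negative controls.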

Assay [6] in a line: ATG_M_32_TRANS: Attagene TRANS-FACTORIAL HepG2 Assay for M32 Transcription Factor (Internal Marker) (AID 2282984).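 Note: transcript level of a background control reporter unit measured by RT-PCR and capillary electrophoresis.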 Particulars: HepG2 Attagene TRANS M32 internal marker reporter. The gist of the method:
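Fluorescence-detected mRNA induction, HepG2 liver cells, 24 h after dosing. Multiple GAL4-UAS reporter units introduced by transient transfection; background-control endpoint analysed for gain of signal against DMSO.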

The nature of assay [7]: ATG_NFI_CIS: Attagene CIS-FACTORIAL HepG2 Assay for human Nuclear Factor I (NFI) (AID 2282989; active = hit-call score of the fitted dose curve at least 0.9, where 1 is the maximum; inactive = score below 0.9). Particulars: HepG2 cis-regulatory reporter, NFI response element transcription; actives raise or lower the signal. Summed up:
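HepG2, transient MRTU, 24 h exposure; RNA→cDNA→PCR→FAM label→HpaI→CE fluorescence. Bidirectional fit, DMSO = baseline.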

The target of assay [8] is Peroxisome proliferator-activated receptor gamma (Homo sapiens) (UniProt P37231). The assay can be described thus: ATG_PPARg_TRANS: Attagene TRANS-FACTORIAL HepG2 Assay for human Peroxisome Proliferator-activated Receptor-gamma (PPARg) (AID 2283007). The gist of the method:
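Chimeric NR-Gal4 transactivation is measured in transiently transfected HepG2 cells by reporter mRNA induction at 24 h. Detection uses RT-PCR with fluorescent labelling and capillary electrophoresis; DMSO defines baseline.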

Assay [9] can be described thus: TOX21_p53_BLA_p2_viability: Viability Assessment in the Tox21 HCT-116 p53 Agonism Beta-lactamase Assay, Phase 2 (AID 2283591).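 Note: actives lower the ATP signal meaning cytotoxicity.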 The gist of the method:
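HCT-116 p53-bla cells (4000/well) rested 5 h at 37C, then received compounds in DMSO (217-fold dilution) for 16 h at 37C, 5% CO2. After the CCF4 read, CellTiter-Glo was added; ATP luminescence was read after 30 min at room temperature.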

The target of assay [10] is Cellular tumor antigen p53 (Homo sapiens) (UniProt P04637). Nature of the assay: TOX21_p53_BLA_p2_ratio: Tox21 HCT-116 p53 Agonism Beta-lactamase Assay, Ratio, Phase 2 (AID 2283592). Summed up:
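Readout: blue/green (460/530 nm) FRET emission ratio after 2 h CCF4-AM loading at room temperature, excitation 405 nm. HCT116 p53 bla cells, 16 h compound exposure at 37C, 5% CO2; agonist direction fitted against DMSO baseline.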

Assay [11] shares this target. The assay can be described thus: TOX21_p53_BLA_p3_ratio: Tox21 HCT-116 p53 Agonism Beta-lactamase Assay, Ratio, Phase 3 (AID 2283596). The gist of the method:
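Cells were seeded at 4000/well, rested 5 h at 37C, then dosed with DMSO compound solutions (217-fold dilution) for 16 h. CCF4-AM substrate was loaded for 2 h at room temperature, and the 460/530 nm emission ratio was fitted for gain of signal versus DMSO.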

Assay [12] can be described thus: TOX21_p53_BLA_p4_viability: Viability Assessment in the Tox21 HCT-116 p53 Agonism Beta-lactamase Assay, Phase 4 (AID 2283597).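 Note: hits lower the luminescence signal meaning cytotoxicity.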 The gist of the method: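 ATP content by CellTiter-Glo luminescence, 30 min RT, read after the beta-lactamase ratio step. Cells: HCT116, 4000/well, compound added after 5 h, exposure 16 h at 37C. Signal loss = reduced viability.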
The target of assay [13] is Cellular tumor antigen p53 (Homo sapiens) (UniProt P04637). The assay can be described thus: TOX21_p53_BLA_p5_ratio: Tox21 HCT-116 p53 Agonism Beta-lactamase Assay, Ratio, Phase 5 (AID 2283599). Summed up:
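HCT-116 cells carrying a p53-inducible beta-lactamase reporter were seeded at 4000 cells/well and dosed after 5 h with compound in DMSO (217-fold dilution). After 16 h at 37C, CCF4-AM substrate was added for 2 h, and the 460/530 nm emission ratio was scored as gain-of-signal versus DMSO.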

Assay [14] in a line: TOX21_p53_BLA_p5_viability: Viability Assessment in the Tox21 HCT-116 p53 Agonism Beta-lactamase Assay, Phase 5 (AID 2283600). Summed up: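 ATP luminescence (CellTiter-Glo, 30 min, RT) served as the viability read-out, with loss of signal indicating cytotoxicity. Compounds in DMSO were pinned at a 217-fold dilution onto 4000 cells/well and incubated 16 h, 37C.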
Assay [15] deals with Cellular tumor antigen p53 (Homo sapiens) (UniProt P04637). Nature of the assay: TOX21_p53_BLA_p4_ratio: Tox21 HCT-116 p53 Agonism Beta-lactamase Assay, Ratio, Phase 4 (AID 2283601). The gist of the method: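 HCT116 cells carrying an inducible beta-lactamase reporter were plated at 4000 cells/well, rested 5 h, then exposed to compounds in DMSO (217-fold dilution) for 16 h at 37C. CCF4-AM substrate was loaded 2 h at room temperature; 460/530 nm emission ratio scored gain-of-signal versus DMSO.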

The nature of assay [16]: ACEA_ER_AUC_viability: ACEA Biosciences xCELLigence Real-Time Cell Analysis on Estrogen Receptor Agonism for Viability (AID 2283782).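 Note: hit means loss of impedance signal meaning reduced cell growth or viability.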 Summed up:
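Continuous-exposure impedance cell analysis uses T-47D cells in charcoal-stripped serum, eight 1:4 dilutions topping at 100 uM final, biological duplicate. Area under the growth curve at 80 h is fitted against DMSO baseline.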

A short description of assay [17]: ATG_GRE_CIS: Attagene CIS-FACTORIAL HepG2 Assay for human Glucocorticoid Response Elements (GRE) (AID 2282947; active = hit-call score of the fitted dose curve at least 0.9, where 1 is the maximum; inactive = score below 0.9). Particulars: HepG2 GRE cis-reporter, Attagene multiplex mRNA; actives raise or lower the signal. Summed up: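 HepG2, transient cis-reporter transfection, 24 h. Reporter mRNA: RT-PCR then CE, fluorescence. Fit both directions vs DMSO.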
Assay [18] is described as follows: ATG_M_06_TRANS: Attagene TRANS-FACTORIAL HepG2 Assay for M06 Transcription Factor (Internal Marker) (AID 2282983).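 Note: reporter transcript level by RT-PCR then capillary electrophoresis fluorescence.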 Particulars: HepG2 Attagene TRANS M06 internal marker reporter. The gist of the method:
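Read-out: fluorescent reporter cDNA fragments resolved by capillary electrophoresis after RT-PCR and HpaI cut. Source cells were HepG2 carrying transfected multi-reporter GAL4 constructs, dosed 24 h. Increase over DMSO control analysed.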

Assay [19] deals with Transcriptional activator Myb (Homo sapiens) (UniProt P10242). Nature of the assay: ATG_Myb_CIS: Attagene CIS-FACTORIAL HepG2 Assay for human Myeloblastosis (Myb) Proto-Oncogene Transcription Factor (AID 2282986; active = hit-call score of the fitted dose curve at least 0.9, where 1 is the maximum; inactive = score below 0.9). The settings on record: HepG2 Attagene CIS-FACTORIAL Myb reporter transcription; actives raise or lower the signal. The gist of the method:
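Using HepG2 liver cells bearing transiently transfected cis-promoter reporter constructs, the assay measures induction or loss of reporter mRNA after 24 hours of dosing. Detection used fluorescently labeled RT-PCR products separated by capillary electrophoresis.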

For assay [20], the target named is human Retinoid X Receptor beta (RXRb), RXRB (gene 6257) (UniProt P28702). The assay can be described thus: ATG_RXRb_TRANS: Attagene TRANS-FACTORIAL HepG2 Assay for human Retinoid X Receptor beta (RXRb) (AID 2283013). The gist of the method:
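Read-out: reporter mRNA induction via RT-PCR plus capillary electrophoresis fluorescence, analysed as signal increase relative to DMSO. Cells were human HepG2, transiently transfected with GAL4-UAS reporter constructs and chimeric receptor-Gal4 fusions, dosed for 24 h.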

Chain of Transcriptional activator Myb (Homo sapiens) (P10242 whole entry, looked up): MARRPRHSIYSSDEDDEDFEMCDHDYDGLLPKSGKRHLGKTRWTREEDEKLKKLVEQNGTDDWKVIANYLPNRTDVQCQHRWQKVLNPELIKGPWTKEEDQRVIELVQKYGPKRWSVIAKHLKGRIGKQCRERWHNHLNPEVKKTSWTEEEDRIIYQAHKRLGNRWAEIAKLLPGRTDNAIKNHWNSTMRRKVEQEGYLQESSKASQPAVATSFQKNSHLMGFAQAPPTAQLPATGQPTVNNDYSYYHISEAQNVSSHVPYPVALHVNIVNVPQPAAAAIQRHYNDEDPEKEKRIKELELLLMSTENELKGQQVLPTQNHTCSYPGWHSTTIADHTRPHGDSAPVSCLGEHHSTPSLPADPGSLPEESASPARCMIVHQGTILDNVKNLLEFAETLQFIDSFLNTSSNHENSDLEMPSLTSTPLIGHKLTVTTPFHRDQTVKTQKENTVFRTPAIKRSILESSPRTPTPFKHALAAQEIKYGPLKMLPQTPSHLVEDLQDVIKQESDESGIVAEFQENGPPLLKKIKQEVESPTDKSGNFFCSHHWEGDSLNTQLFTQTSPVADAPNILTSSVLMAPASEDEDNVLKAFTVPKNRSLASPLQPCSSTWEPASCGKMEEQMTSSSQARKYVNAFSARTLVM
Chain of human Retinoid X Receptor beta (RXRb), RXRB (gene 6257) (P28702 whole entry, looked up, the tested form may be a part): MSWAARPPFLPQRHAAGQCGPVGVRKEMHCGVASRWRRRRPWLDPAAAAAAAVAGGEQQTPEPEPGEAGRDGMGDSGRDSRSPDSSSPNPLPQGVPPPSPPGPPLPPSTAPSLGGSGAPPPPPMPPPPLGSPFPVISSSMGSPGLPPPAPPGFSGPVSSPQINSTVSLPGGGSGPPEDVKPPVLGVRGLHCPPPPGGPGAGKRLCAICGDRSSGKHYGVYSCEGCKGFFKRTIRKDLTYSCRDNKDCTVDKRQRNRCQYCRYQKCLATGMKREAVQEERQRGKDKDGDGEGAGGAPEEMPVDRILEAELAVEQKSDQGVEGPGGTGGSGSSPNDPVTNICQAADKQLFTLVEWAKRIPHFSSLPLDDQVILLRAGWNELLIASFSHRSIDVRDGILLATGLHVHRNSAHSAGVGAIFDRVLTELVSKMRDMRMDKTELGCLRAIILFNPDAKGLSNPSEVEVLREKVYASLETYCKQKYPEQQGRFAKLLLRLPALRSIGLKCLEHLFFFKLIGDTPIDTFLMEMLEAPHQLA
Chain of Transcription factor Sp1 (Homo sapiens) (P08047 whole entry, looked up): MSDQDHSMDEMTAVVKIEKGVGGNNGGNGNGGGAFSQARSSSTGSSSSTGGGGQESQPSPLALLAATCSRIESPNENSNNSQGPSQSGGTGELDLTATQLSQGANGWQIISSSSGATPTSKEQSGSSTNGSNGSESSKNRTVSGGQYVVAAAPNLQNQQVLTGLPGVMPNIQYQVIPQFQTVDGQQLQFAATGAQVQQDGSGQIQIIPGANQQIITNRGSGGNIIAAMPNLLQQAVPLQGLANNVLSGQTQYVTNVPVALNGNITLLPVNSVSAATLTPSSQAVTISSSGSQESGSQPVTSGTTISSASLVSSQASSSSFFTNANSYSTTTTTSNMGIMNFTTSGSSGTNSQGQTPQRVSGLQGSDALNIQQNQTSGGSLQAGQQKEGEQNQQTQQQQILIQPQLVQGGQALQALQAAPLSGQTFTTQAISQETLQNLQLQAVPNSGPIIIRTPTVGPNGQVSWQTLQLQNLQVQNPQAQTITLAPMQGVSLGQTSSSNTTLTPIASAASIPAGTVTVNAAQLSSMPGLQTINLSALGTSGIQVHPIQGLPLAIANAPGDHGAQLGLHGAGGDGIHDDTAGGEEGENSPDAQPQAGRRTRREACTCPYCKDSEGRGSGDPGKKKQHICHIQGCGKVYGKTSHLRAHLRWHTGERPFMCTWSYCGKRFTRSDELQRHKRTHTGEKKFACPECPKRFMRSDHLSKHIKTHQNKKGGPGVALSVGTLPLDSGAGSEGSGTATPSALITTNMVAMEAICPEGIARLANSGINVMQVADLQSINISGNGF
Chain of Hepatocyte nuclear factor 4-alpha (Homo sapiens) (P41235 whole entry, looked up, the tested form may be a part): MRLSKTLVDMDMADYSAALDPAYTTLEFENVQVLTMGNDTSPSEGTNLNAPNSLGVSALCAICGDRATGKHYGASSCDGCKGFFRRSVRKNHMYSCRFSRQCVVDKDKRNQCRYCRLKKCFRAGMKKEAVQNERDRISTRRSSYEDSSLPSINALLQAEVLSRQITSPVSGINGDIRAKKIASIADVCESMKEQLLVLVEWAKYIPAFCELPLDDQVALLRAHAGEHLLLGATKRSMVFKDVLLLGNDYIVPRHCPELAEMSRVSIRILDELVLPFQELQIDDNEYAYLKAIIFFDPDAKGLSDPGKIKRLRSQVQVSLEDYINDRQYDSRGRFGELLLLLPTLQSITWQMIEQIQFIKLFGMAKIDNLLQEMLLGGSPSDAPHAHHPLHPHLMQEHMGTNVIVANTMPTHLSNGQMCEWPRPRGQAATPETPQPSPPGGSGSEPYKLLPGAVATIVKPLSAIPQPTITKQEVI
Chain of Peroxisome proliferator-activated receptor gamma (Homo sapiens) (P37231 whole entry, looked up, the tested form may be a part): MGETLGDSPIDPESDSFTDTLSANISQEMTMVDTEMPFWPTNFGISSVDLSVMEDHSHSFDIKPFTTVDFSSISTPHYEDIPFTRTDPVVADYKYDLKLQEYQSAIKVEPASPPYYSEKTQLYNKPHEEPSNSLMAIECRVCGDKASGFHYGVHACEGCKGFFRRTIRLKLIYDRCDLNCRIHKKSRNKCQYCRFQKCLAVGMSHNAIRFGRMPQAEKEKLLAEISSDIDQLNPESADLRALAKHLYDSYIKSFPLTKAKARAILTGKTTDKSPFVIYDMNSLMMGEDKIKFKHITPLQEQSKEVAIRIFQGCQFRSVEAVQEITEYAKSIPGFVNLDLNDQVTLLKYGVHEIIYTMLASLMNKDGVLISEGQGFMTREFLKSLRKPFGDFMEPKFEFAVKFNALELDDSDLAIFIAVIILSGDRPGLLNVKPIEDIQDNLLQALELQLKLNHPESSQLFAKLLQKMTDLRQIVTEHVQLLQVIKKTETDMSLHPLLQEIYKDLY
Chain of Signal transducer and activator of transcription 3 (Homo sapiens) (P40763 whole entry, looked up): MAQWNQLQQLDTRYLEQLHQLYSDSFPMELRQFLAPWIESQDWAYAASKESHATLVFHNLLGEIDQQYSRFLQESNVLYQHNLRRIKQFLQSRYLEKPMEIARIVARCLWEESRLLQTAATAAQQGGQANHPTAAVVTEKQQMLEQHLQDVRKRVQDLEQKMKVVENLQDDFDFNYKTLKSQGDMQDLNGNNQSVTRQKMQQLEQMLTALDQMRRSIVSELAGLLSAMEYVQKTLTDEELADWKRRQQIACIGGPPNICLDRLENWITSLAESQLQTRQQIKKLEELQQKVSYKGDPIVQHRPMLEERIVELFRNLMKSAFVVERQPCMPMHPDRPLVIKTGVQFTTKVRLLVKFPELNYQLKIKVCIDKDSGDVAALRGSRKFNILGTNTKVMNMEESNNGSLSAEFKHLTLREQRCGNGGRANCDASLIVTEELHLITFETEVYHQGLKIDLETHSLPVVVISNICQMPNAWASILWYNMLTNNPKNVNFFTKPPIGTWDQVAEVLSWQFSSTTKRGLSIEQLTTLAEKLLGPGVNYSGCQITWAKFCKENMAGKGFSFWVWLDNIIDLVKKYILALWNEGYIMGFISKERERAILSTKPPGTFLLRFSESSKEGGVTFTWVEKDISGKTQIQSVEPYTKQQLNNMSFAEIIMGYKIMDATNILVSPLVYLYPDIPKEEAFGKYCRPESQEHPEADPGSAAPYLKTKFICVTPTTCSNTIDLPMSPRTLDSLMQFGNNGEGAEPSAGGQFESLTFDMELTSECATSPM
Chain of Cellular tumor antigen p53 (Homo sapiens) (P04637 whole entry, looked up): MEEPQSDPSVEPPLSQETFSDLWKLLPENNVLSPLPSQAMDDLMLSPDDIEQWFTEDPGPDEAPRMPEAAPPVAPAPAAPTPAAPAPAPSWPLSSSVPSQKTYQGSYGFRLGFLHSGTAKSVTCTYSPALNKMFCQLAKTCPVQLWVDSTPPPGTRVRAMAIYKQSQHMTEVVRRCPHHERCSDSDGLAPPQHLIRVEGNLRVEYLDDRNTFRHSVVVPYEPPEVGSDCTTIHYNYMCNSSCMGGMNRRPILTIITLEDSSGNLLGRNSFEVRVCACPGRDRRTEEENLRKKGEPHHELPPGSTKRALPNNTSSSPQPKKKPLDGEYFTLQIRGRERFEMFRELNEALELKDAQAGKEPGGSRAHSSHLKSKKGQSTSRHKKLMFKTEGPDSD

On to `O=S(=O)(c1ccccc1)c1ccccc1`, for which the outcome in assay [1], in assay [2], in assay [3], in assay [4], in assay [5] and in assay [6] was inactive. In addition, the result in assay [7], in assay [8], in assay [9], in [10], in assay [11] and in assay [12] was inactive. The outcome in assay [13], in assay [14], in assay [15] and in assay [16] was inactive.
As for `O=C(CCl)c1ccccc1`, the AC50 in assay [17] was 8.88 µM (active); in assay [8], 16.4 µM (active); in assay [20], 33.4 µM (active); in [11], 64.3 µM (active); in assay [16], 10.9 µM (active). The molecule was classed as inactive in assay [3], in assay [4], in assay [5], in assay [18], in assay [19] and in assay [7]. In addition, the result in assay [9], in [10], in assay [11], in [12], in assay [13] and in assay [14] was inactive. The result in assay [15] was inactive.
As for `CC(C)[C@@H](C(=O)O[C@@H](C#N)c1cccc(Oc2ccccc2)c1)c1ccc(Cl)cc1`, the outcome in assay [1], in [2], in assay [3], in [4], in assay [18] and in [6] was inactive. For the same molecule, the result in [19], in assay [8], in [20], in [9], in [10] and in assay [11] was inactive. For the same molecule, the result in assay [12], in [13], in assay [14] and in assay [15] was inactive.
On to `CCOP(=O)(OCC)Oc1ccc([N+](=O)[O-])cc1`, for which the result in assay [1], in assay [3], in assay [4], in assay [18], in assay [6] and in assay [19] was inactive. In addition, the molecule was classed as inactive in [7], in assay [8], in assay [20], in assay [9], in [11] and in assay [12]. For the same molecule, the outcome in assay [13], in [14] and in [15] was inactive.
Consider `CCOP(O)OCC`, for which the molecule was called inactive in assay [17], in [1], in [3], in assay [4], in assay [5] and in assay [18]. The result in assay [6], in assay [19] and in [8] was inactive.
Regarding `Cc1ccccc1CCl`, the outcome in assay [17], in assay [1], in assay [2], in assay [3], in assay [4] and in assay [18] was inactive. The molecule was classed as inactive in [6], in [19], in assay [7], in assay [8], in [20] and in [10]. For the same molecule, the outcome in [11], in [13], in assay [14], in assay [15] and in assay [16] was inactive.
Regarding `CC1(C)CC(=O)CC(C)(C)N1[O]`, the outcome in assay [1], in [3], in assay [4], in [5], in assay [6] and in assay [19] was inactive. The call in assay [8], in assay [9], in assay [10], in assay [12], in assay [14] and in assay [15] was inactive. Besides, in [16], the call was inactive.
Consider `CCC[N+](=O)[O-]`, for which the outcome in [1], in [2], in [3], in assay [5], in assay [18] and in assay [6] was inactive. The molecule was called inactive in [19], in assay [7], in assay [9], in assay [11], in [12] and in [13]. Also, the molecule was classed as inactive in [14], in assay [15] and in [16].
With `O=C(CCN1CC1)OCC(CO)(COC(=O)CCN1CC1)COC(=O)CCN1CC1`, the molecule was classed as inactive in [17], in assay [1], in assay [2], in [5], in [18] and in assay [7]. Also, the result in assay [8], in assay [20], in [10], in assay [11], in assay [13] and in [14] was inactive. Further, in assay [15], the result was inactive. The half-maximal activity concentration (AC50) in assay [16] is 63.1 µM (active).
